# Most compounds without a hit are left out; they make up all but 8.7% or so of the library.
# Sfp inh – blocks B. subtilis Sfp PPTase activity. Biochemical Sfp PPTase activity, qHTS. Potency, µM, inactives show largest response in the series, negative = inhibition, hits mostly inhibitors. hit rate 3.5% among 310,000. AID 1490;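 further: the enzyme is Sfp with the accession as filed and its product quenches rhodamine fluorescence; 0% = enzyme reaction without inhibitor and -100% = no enzyme wells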
#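 Fluorescence-quenching assay with 15 nM Sfp, 5 uM rhodamine-CoA and 12.5 uM BHQ-2-labelled ybbR peptide in pH 7.6 Hepes/MgCl2 buffer. Enzyme was pre-incubated with compound for 15 min at room temperature. Rate was taken from the 30-min fluorescence change (525/598 nm).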
# G9a inh – inhibitors of human histone lysine methyltransferase G9a; Potency, µM (top dose mostly 102 µM), inactives show at the highest dose activity, negative = inhibition, usual class: inhibitors; G9a H3K9 monomethylation, AlphaScreen, 2 h; hit rate 8.8% among 350,000; AID 504332; Q96KQ7; further: on the % scale 0 is the no-effect control and ±100 the full control effect; nearly all actives have a fitted effect of over 75% in size
#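 Readings reflect AlphaScreen signal from monomethyl-H3K9 antibody detection. HMT at 20 nM; substrate b-H3K9 500 nM; cofactor SAM 20 uM; 2 h RT reaction; compounds tested as titrations in qHTS with 15 min preincubation.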
# ALOX12 inh – blocks human arachidonate 12S-lipoxygenase | purified 12hLO, xylenol orange hydroperoxide absorbance | hit rate 1.1% among 580,000 | Potency, µM (top dose mostly 108 µM), inactives show at the top dose activity change, negative = inhibition, hits mostly inhibitors | AID 1671190 | P18054; further: on the % scale 0 is the no-effect control and ±100 the full control effect
#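 Purified human 12hLO at 150 nM in 25 mM Hepes, 0.01% Triton X-100, pH 7.0, preincubated 15 min at room temperature with compound. Reaction started with 40 uM arachidonic acid, 30 min at room temperature. Hydroperoxide measured by Fe-xylenol orange, 573/405 nm absorbance ratio.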
# JMJD2A Tudor inh – inhibitors of human JMJD2A Tudor domain; AlphaScreen JMJD2A-Tudor / H3K4me3 peptide binding; hit rate 4.4% among 390,000; Potency, µM (series often up to 114 µM), inactives show top-dose activity change, negative = inhibition, most hits filed as inhibitors; further: on the % scale 0 is the no-effect control and ±100 the full control effect; nearly all actives have a fitted effect of over 50% in size
# Target sequence (O75164 whole entry, looked up, the tested form may be a part): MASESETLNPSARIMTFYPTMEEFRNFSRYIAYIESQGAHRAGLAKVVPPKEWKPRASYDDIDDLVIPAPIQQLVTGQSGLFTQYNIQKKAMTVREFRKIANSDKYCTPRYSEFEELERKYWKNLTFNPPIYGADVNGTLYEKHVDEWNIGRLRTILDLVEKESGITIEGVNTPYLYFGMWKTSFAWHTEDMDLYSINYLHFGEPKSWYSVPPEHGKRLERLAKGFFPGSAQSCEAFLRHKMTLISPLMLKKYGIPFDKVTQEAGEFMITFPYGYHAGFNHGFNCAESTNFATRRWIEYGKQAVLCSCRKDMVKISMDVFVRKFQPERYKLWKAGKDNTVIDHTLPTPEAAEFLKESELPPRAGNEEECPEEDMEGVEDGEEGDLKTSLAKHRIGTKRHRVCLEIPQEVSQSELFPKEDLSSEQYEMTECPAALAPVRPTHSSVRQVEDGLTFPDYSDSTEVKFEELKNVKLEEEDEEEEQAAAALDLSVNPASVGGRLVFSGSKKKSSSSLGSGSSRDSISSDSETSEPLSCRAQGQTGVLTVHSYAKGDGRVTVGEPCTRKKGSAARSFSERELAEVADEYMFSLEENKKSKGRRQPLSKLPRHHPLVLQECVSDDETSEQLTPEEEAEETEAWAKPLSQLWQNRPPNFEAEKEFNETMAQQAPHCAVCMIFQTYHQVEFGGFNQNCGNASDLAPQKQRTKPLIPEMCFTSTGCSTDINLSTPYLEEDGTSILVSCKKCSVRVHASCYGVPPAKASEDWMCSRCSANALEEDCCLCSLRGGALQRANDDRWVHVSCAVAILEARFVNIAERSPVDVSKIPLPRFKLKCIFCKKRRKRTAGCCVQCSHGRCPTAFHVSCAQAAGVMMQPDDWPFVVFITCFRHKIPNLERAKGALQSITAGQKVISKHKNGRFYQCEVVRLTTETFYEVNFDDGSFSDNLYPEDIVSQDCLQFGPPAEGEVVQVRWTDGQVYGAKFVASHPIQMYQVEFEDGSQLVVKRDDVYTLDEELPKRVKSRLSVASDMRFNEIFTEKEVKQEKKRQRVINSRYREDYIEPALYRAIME
# HP1b binding inh – HP1-beta chromodomain-methylated histone interaction inhibition | AID 540317 | P83916 | hit rate 0.56% among 390,000 | Potency, µM (series often up to 114 µM), inactives show at the highest dose activity change, negative = inhibition, most hits filed as inhibitors | AlphaScreen HP1-beta / biotin-H3K9me3 peptide binding; further: nearly all actives have a fitted effect of over 70% in size
#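 AlphaScreen: HP1-beta (50 nM) preformed 30 min with biotin-H3(1-18)K9me3 peptide (50 nM) in PBS pH 7.4, 0.01% Tween-20. Compound added for 30 min at RT, then streptavidin donor/nickel chelate acceptor beads (10 ug/mL) for 30 min.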
# BAZ2B inh – inhibitors of human BAZ2B bromodomain. Q9UIF8. Potency, µM (top dose mostly 114 µM), without a hit: top-dose activity change, negative = inhibition, actives largely listed as inhibitors. AlphaScreen BAZ2B-H3K14Ac peptide displacement. hit rate 4.4% among 360,000; further: on the % scale 0 is the no-effect control and ±100 the full control effect; nearly all actives have a fitted effect of over 60% in size
#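 BAZ2B (50 nM) with biotin-H3(5-23)K14Ac peptide (50 nM) in PBS pH 7.4, 0.01% Tween-20, preformed 30 min, then compound 30 min at room temperature; top concentration 110uM. AlphaScreen streptavidin donor/nickel chelate acceptor beads (10 ug/mL final), 20 min dark, signal read.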
# * marks the source's active call; other numbers are inactive results; ? = inconclusive; . = not tested or not shown; [ ] = another dose, or the depositor's remark. The call rests on the fitted dose curve; in most records, active means well fitted curve in the direction sought with a large enough effect; inconclusive means small, poorly fitted or top-dose-only effect, or another doubt; inactive means no such curve, though single readings can be large; an effect the other way counts as inactive or inconclusive. Potency means the concentration at half of the fitted maximal effect.
SMILES,Sfp inh,G9a inh,ALOX12 inh,JMJD2A Tudor inh,HP1b binding inh,BAZ2B inh
COc1cc(OC)c(-c2nn3c(-c4ccco4)nnc3s2)cc1OC,2.8%,44.7µM*,-19.3%,-32.6%,-22.0%,-8.3%
O=C(O)/C=C/C(=O)Nc1nccs1,8.2%,-4.1%,0.9%,-19.9%,7.6%,-2.6%
c1ccc(-c2nn3c(Cn4nnc5ccccc54)nnc3s2)cc1,-99.8%,3.16µM*,14.1µM*,?,?,1.4%
Cc1[nH]c2ccccc2c1C(=O)CSc1nnnn1C1CC1,.,.,5.6%,.,.,.
Cc1oc2cc(OCC(N)=O)ccc2c(=O)c1Oc1ccc(C(C)C)cc1,.,.,-29.7%,.,.,.
COc1ccc(N2COC3c4cccc5cccc(c45)C32)cc1 (centres undefined),-13.9%,?,?,63.1µM*,-38.1%,44.7µM*
COc1ccc(OC)c(C(=O)CN2CCN(S(=O)(=O)c3ccc(Br)cc3)CC2)c1,?,?,-14.3%,-25.7%,39.1%,-7.2%
O=C(CCCc1nc2ccccc2s1)N1CCN(c2ccccc2)CC1,44.7µM*,?,-10.5%,-19.9%,8.7%,-30.4%
CCN(CC(=O)NC(C)(C)C)C(=O)c1cccc(C#N)c1,.,.,-9.8%,.,.,.
Clc1ccc(N2COC3c4cccc5cccc(c45)C32)cc1 (centres undefined),14.1%,-4.2%[59 µM],?,-8.1%,24.5%,1.6%
Cc1ccc(-c2nc3n(n2)Cc2ccccc2-3)cc1,-0.7%,21.8%[59 µM],-4.2%,-14.4%,8.8%,-2.4%
COc1cccc(C=Nc2ccc(N3CCOCC3)cc2)c1O,1.3%,?,?,-21.1%,12.9%,-34.8%
C(=C/c1ccccc1)/CN1CCN(C(c2ccccc2)c2ccccc2)CC1,14.8%,?,.,.,.,.
O=c1cc(CO)oc(CN2CCCC2)c1O,-11.6%,44.7µM*,-0.8%,89.1µM*,3.5%,?
C=CCNC(=O)N1CCc2[nH]c3ccc(F)cc3c2C1,-2.5%,-13.9%,10.6%,-22.8%,43.8%,-12.8%
Cc1ccc(NC(=O)Cn2cc(C(F)(F)F)cc(Cl)c2=O)cc1S(=O)(=O)N1CCCCC1,.,50.1µM*,4.8%,-23.6%,7.4%,3.8%
Clc1ccc(-c2nnc3sc(-c4ccco4)nn23)c(Cl)c1,13.2%,-27.3%[12.7 µM],.,.,.,2.7%
CCOC(=O)c1cnc2ccc(C(=O)OC)cc2c1Nc1ccc(N2CCOCC2)cc1,.,12.6µM*,-16.3%,50.1µM*,?,17.8µM*
O=C1CS/C(=N/N=C\c2ccn[nH]2)N1,56.2µM*,.,169.2%,-20.6%,17.3%,50.1µM*
CC(C)C[C@@H](CN1CCCC1CN1C(=S)NC[C@@H]1Cc1ccccc1)N1C[C@H](Cc2ccccc2)N(CC2CCCCCC2)C1=S (some centres undefined),.,.,35.5µM*,.,.,.
COc1ccc(C(c2c(N)[nH]c(=S)[nH]c2=O)c2c(N)[nH]c(=S)[nH]c2=O)cc1,79.4µM*,.,?,?,26.9%,-5.8%
COC(CNC(=O)CS(=O)Cc1nc(-c2ccccc2C)oc1C)OC (centres undefined),.,.,-15.8%,.,.,.
CCOC(=O)c1ccc(N2C(=O)CC(NC3CCN(C(=O)c4cccc(Cl)c4)CC3)C2=O)cc1 (centres undefined),-1.7%,15.8µM*,.,-17.2%,39.9%,-0.8%
CCOC(=O)CCN(CC1CC1)C(=O)Cc1cccs1,.,.,59.9%,.,.,.
CC1=CC(C)(C)n2c(O)c(N=NC(N)=S)c3c(C)c(C)cc1c32,5.6%,?,0.0%,-20.1%,20.3%,?
CCc1ccc(Nc2cc(C(=O)NCCCN3CCOCC3)c3ccccc3n2)cc1,35.5µM*,-6.5%,?,-9.2%,49.2%,6.8%
S=c1[nH]ccn1-c1c(Cl)cccc1Cl,4.9%,10µM*,-24.3%,1.8%,25.4%[57 µM],-11.8%
Cc1[nH]c2ccccc2c1/C=N/Nc1ccc([N+](=O)[O-])cc1,-12.1%,8.91µM*,-21.4%,-28.3%,?,?
CCOc1cc(N2CCOCC2)c(OCC)cc1NC(=O)c1cc(-c2ccco2)nc2ccccc12,28.2µM*,8.91µM*,?,50.1µM*,?,.
CCc1cc(C(=O)NNC(=S)Nc2ccccc2C)cs1,-9.8%,?,-2.9%,-8.1%,32.8%,31.2%

# Screening data as filed in PubChem BioAssay.
